{"source": "PubChem BioAssay (NCATS)", "note": "Records with an inconclusive call do not appear. Calls of active or inactive are those of the source. Calls come from the whole dose curve; as a rule, active = well fitted inhibition curve with a large enough effect; inconclusive = small, poorly fitted or top-dose-only effect; inactive = flat fitted curve, though single readings scatter. % is set by controls: 0 for no effect and ±100 for the full control effect; potency is the fitted concentration of half-maximal effect.", "data": [{"system": "KB-3-1", "assay": "Cytotoxic Profiling of Annotated Libraries Using Quantitative High-Throughput Screening (AID 1296008); note: nearly all actives have a fitted effect of over 60% in size", "conditions": "Five cell lines viability, CellTiter-Glo ATP luminescence, 48-72 h; max response: hits give low values", "procedure,_shortened": "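Cells exposed to compounds for 48 or 72 hr at 37 degrees Celsius. Viability read as ATP-coupled luminescence with CellTiter-Glo after 10 min at room temperature.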", "values": [{"smiles": "Nc1nc2c(c(=O)[nH]1)N(C=O)[C@H](CNc1ccc(C(=O)N[C@@H](CCC(=O)O)C(=O)O)cc1)CN2", "max response": "3.69% (inactive)"}, {"smiles": "COC(=O)C=CC(=O)OC", "max response": "7.81% (inactive)"}, {"smiles": "CC(C)(C)[C@H](NC(=O)c1ccc(N)c(Cl)c1)C(=O)N1CCC[C@@H]1C(=O)N[C@H](C#N)CC(=O)O", "max response": "5.36% (inactive)"}, {"smiles": "CC[C@H]1OC(=O)[C@H](C)[C@@H](O[C@H]2C[C@@](C)(OC)[C@@H](O)[C@H](C)O2)[C@H](C)[C@@H](O[C@@H]2O[C@@H](C)C[C@H](N(C)C)[C@@H]2O)[C@](C)(O)C[C@@H](C)C(=O)[C@H](C)[C@@H](O)[C@]1(C)O", "max response": "5.08% (inactive)"}, {"smiles": "COc1cc(C[C@@H](CO)[C@H](CO)Cc2ccc(O)c(OC)c2)ccc1O", "max response": "3.84% (inactive)"}, {"smiles": "COc1cc(C=CC(=O)CC(=O)C=Cc2ccc(O)c(OC)c2)ccc1O", "Potency": "38.2 µM (active)"}, {"smiles": "CN1C(C(=O)Nc2ccccn2)=C(O)c2sc(Cl)cc2S1(=O)=O", "max response": "3.99% (inactive)"}, {"smiles": "Oc1ccc([C@@H]2Oc3ccc(O)cc3[C@@H]3CCC[C@@H]32)cc1", "Potency": "14.8 µM (active)"}, {"smiles": "Oc1cc2c(cc1O)C1c3ccc(O)c(O)c3OCC1(O)C2", "note": "(centres undefined)", "max response": "7.88% (inactive)"}, {"smiles": "Cn1c(Nc2ccc(C(F)(F)F)cc2)nc2cc(Oc3ccnc(-c4ncc(C(F)(F)F)[nH]4)c3)ccc21", "Potency": "11.8 µM (active)"}, {"smiles": "CC(=O)O[C@]1(C(C)=O)CC[C@H]2[C@@H]3C=C(C)C4=CC(=O)CC[C@]4(C)[C@@H]3CC[C@@]21C", "outcome": "inactive"}, {"smiles": "C[C@@H](NCc1cc2ccccc2[nH]1)c1cccc2ccccc12", "max response": "3.8% (inactive)"}, {"smiles": "CC(=O)O[C@H]1C[C@@H]2CC[C@H]3[C@H]4C[C@H]([N+]5(C)CCCCC5)[C@@H](OC(C)=O)[C@@]4(C)CC[C@@H]3[C@@]2(C)C[C@H]1[N+]1(C)CCCCC1", "outcome": "inactive"}, {"smiles": "C=CC[C@@H]1C=C(C)C[C@H](C)C[C@H](OC)[C@H]2O[C@@](O)(C(=O)C(=O)N3CCCC[C@H]3C(=O)O[C@H](C(C)=C[C@@H]3CC[C@H](O)[C@H](OC)C3)[C@@H](C)[C@@H](O)CC1=O)[C@@H](C)C[C@@H]2OC", "outcome": "inactive"}, {"smiles": "C[C@@H]1C(=O)O[C@H]2CC34[C@H]5C[C@@H](C(C)(C)C)C36[C@H](OC(=O)[C@@H]6O)O[C@@]4(C(=O)O5)[C@]21O", "note": "(some centres undefined)", "max response": "2.09% (inactive)"}, {"smiles": "c1ccc(CNc2nc(NCc3ccccc3)c3ccccc3n2)cc1", "Potency": "26.4 µM (active)"}, {"smiles": "Cc1ccc2nc(NCCN)c3ncc(C)n3c2c1", "Potency": "3.32 µM (active)"}, {"smiles": "COc1cc(C)c(C=CC(C)=CC=CC(C)=CC(=O)O)c(C)c1C", "outcome": "inactive"}, {"smiles": "CC(=O)N1CCN(c2ccc(OCc3nn(C)c(C)c3-c3cccc4c(CCCOc5cccc6ccccc56)c(C(=O)O)n(Cc5cccnc5)c34)cc2)CC1", "outcome": "inactive"}, {"smiles": "CC(=O)C1=C(O)C=C2Oc3c(C(C)=O)c(O)c(C)c(O)c3C2(C)C1=O", "note": "(centres undefined)", "outcome": "inactive"}, {"smiles": "C=Cc1c(C)c2cc3nc(cc4[nH]c(cc5nc(cc1[nH]2)C(C)=C5CCC(=O)O)c(CCC(=O)OC)c4C)[C@@]1(C)C3=CC=C(C(=O)OC)[C@H]1C(=O)OC", "outcome": "inactive"}, {"smiles": "NC[C@H]1O[C@H](O[C@H]2[C@@H](O)[C@@H](O[C@H]3O[C@H](CO)[C@@H](O)[C@H](N)[C@@H]3O)[C@H](N)C[C@@H]2N)[C@H](N)C[C@H]1O", "max response": "1.19% (inactive)"}, {"smiles": "O=C1NC(=O)[C@@H](c2cn3c4c(cccc24)CCC3)[C@H]1c1c[nH]c2ccccc12", "Potency": "0.833 µM (active)"}, {"smiles": "C[C@H](NC(=O)Cc1cc(F)cc(F)c1)C(=O)N[C@H](C(=O)OC(C)(C)C)c1ccccc1", "max response": "-8.93% (inactive)"}, {"smiles": "C[N+]1(C)[C@@H]2C[C@@H](OC(=O)C(O)(c3cccs3)c3cccs3)C[C@H]1[C@@H]1O[C@@H]12", "outcome": "inactive"}, {"smiles": "OCC(O)C(O)C(O)CO", "note": "(centres undefined)", "max response": "-4.24% (inactive)"}, {"smiles": "C=C1C[C@@]2(O)O[C@@]3(C[C@H]2C(C)C)[C@H](C)CC[C@H]13", "outcome": "inactive"}, {"smiles": "O=C(O)[C@H](CC(=O)N1C[C@@H]2CCCC[C@H]2C1)Cc1ccccc1", "max response": "2.32% (inactive)"}, {"smiles": "COc1ccc([C@@H]2CNC(=O)C2)cc1OC1CCCC1", "outcome": "inactive"}]}]}
